According to the supplement of paper PMC13380429:

Tested on: Vero E6 infected with SARS-CoV-2
Experiment: inhibition of SARS-CoV-2 cytopathic effect; higher = more antiviral protection, active = above 15
Conditions: 48 h

Measured: inhibition of SARS-CoV-2 cytopathic effect

O=C(O)/C=C/c1ccc(O)c(O)c1 [caffeic-acid]
inactive: 1 nM 2.05% | 8.33 nM -0.05% | 100 nM 0.87% | 833.33 nM -0.22% | 10000 nM -4.36%

NS(=O)(=O)c1cccc2c1c([N+](=O)[O-])cc1nc(O)c(O)nc12
inactive: 1 nM 2.79% | 8.33 nM 2.79% | 100 nM 2.47% | 833.33 nM 1.7% | 10000 nM -1.01%

CC(C)NCCCn1c(Sc2cc3c(cc2I)OCO3)nc2c(N)ncnc21
inactive: 1 nM -3.36% | 8.33 nM -0.68% | 100 nM -0.95% | 833.33 nM -7.21% | 10000 nM -3.3%

CNC[C@@H]1CC[C@@H](N)[C@@H](O[C@H]2[C@H](O)[C@@H](O[C@H]3OC[C@](C)(O)[C@H](NC)[C@H]3O)[C@H](N)C[C@@H]2N)O1 [micronomicin]
inactive: 1 nM 0.04% | 8.33 nM 1.42% | 100 nM 0.72% | 833.33 nM 3.66% | 10000 nM -0.03%

N#Cc1c(N)nc(SCc2csc(-c3ccc(Cl)cc3)n2)c(C#N)c1-c1ccc(OCCO)cc1 [capadenoson]
inactive: 1 nM 0.18% | 8.33 nM -0.34% | 100 nM -1.11% | 833.33 nM -2.63% | 10000 nM -3.59%

CNC(=O)c1ccc(Nc2ncc(C(F)(F)F)c(NCc3nccnc3N(C)S(C)(=O)=O)n2)cc1 [defactinib]
inactive: 1 nM -2.21% | 8.33 nM -4.25% | 100 nM -0.22% | 833.33 nM -2.59% | 10000 nM -4.28%

O[C@H]1[C@H](O)[C@@H](O)CN2CC[C@H](O)[C@H]12 [castanospermine]
inactive: 1 nM 0.15% | 8.33 nM 1.99% | 100 nM 1.25% | 833.33 nM 1.7% | 10000 nM 2.28%

CCc1nc(C)ccc1O [emoxipin]
inactive: 1 nM 1.2% | 8.33 nM 3.95% | 100 nM 1.53% | 833.33 nM 0.68% | 10000 nM 1.33%

Cc1cc2ncc(C(=O)NCC(C)(C)NCC(=O)N3CCC[C@H]3C#N)cn2n1 [anagliptin]
inactive: 1 nM -0.17% | 8.33 nM -0.56% | 100 nM -0.23% | 833.33 nM 0.84% | 10000 nM 0.07%

CC(C)(C)NC(=O)[C@@H]1C[C@@H]2CCCC[C@@H]2CN1C[C@@H](O)[C@H](Cc1ccccc1)NC(=O)[C@H](CC(N)=O)NC(=O)c1ccc2ccccc2n1 [saquinavir]
inactive: 1 nM -9.33% | 8.33 nM -7.46% | 100 nM -1.46% | 833.33 nM -6.25% | 10000 nM -22%

COc1ccc(CCC(=O)Nc2nc3ccc(Cl)cc3s2)cc1OC
inactive: 1 nM -2.56% | 8.33 nM -3.14% | 100 nM -2.66% | 833.33 nM 0.12% | 10000 nM 0.38%

CN(CCCN1c2ccccc2CCc2ccccc21)CC(=O)c1ccc(Cl)cc1 [lofepramine]
inactive: 1 nM 2.35% | 8.33 nM -0.58% | 100 nM 1.56% | 833.33 nM 2.86% | 10000 nM 0.69%

Cc1c(Cl)c(C)[n+]([O-])c(Cl)c1-c1noc(-c2cc(O)c(O)c([N+](=O)[O-])c2)n1 [opicapone]
inactive: 1 nM 2.55% | 8.33 nM 1.95% | 100 nM 0.21% | 833.33 nM 0.43% | 10000 nM -1.39%

O=C(c1ccc(F)cc1)C1CCN(CCn2c(=S)[nH]c3ccccc3c2=O)CC1 [altanserin]
inactive: 1 nM -0.65% | 8.33 nM 0.82% | 100 nM 0.34% | 833.33 nM 2.37% | 10000 nM 1%

COC1(C2=NCCN2)COc2ccccc2O1 (stereo not given)
inactive: 1 nM 0.37% | 8.33 nM 1.98% | 100 nM -0.68% | 833.33 nM 1.5% | 10000 nM 1.58%

O=S(=O)(O)c1cc(O)ccc1O [etamsylate]
inactive: 1 nM 0.18% | 8.33 nM -1.16% | 100 nM -0.81% | 833.33 nM 0.23% | 10000 nM 1.8%

NC[C@H]1O[C@H](O[C@H]2[C@H](O[C@@H]3O[C@H](CO)[C@@H](O)[C@H]3O)[C@@H](O)[C@H](N)C[C@@H]2N)[C@H](N)[C@@H](O)[C@@H]1O [ribostamycin-sulfate]
inactive: 1 nM 2.02% | 8.33 nM -0.235% | 100 nM -0.77% | 833.33 nM -1.25% | 10000 nM -0.88%
